Measured values from PubChem BioAssay AID743332 (Broad Institute, 2014).
Entries with a potency or affinity are not part of this list. Calls of active or inactive are those of the source.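 The calls were made as follows: active = at least 35% decrease in signal relative to neutral control well mean; inactive = the rest, opposite-direction activity included.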

Molecular target: Caspase-6 (Homo sapiens) (UniProt P55212)
Test: human caspase-6 inhibitors, dose response, biochemical, VEID-R110 fluorescence, dry powder retest (AID 743332)
Conditions: purified caspase-6, Z-VEID-R110 cleavage fluorescence; series mostly up to 35 µM; activity change, negative = inhibition: at the top concentration

Sequence of Caspase-6 (Homo sapiens) (P55212 24-179 limits assumed): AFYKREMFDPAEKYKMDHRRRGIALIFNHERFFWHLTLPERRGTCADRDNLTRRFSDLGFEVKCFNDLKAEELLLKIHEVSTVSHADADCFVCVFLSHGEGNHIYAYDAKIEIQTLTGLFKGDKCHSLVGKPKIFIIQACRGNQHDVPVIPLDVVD
Sequence of Caspase-6 (Homo sapiens) (P55212 194-293 limits assumed): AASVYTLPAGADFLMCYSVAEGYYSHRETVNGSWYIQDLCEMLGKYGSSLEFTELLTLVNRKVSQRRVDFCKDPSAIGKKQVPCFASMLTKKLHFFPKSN

Activity change, negative = inhibition, inactive:
Cc1ccc(S(=O)(=O)N2CCN(C(=O)c3ccccc3)CC2)cc1 8.23%
CC(=O)Nc1ccc(C(=O)N2CCN(S(=O)(=O)c3ccc(C)cc3)CC2)cc1 -10.9%
O=C(c1cccnc1)N1CCN(S(=O)(=O)c2cccnc2)CC1 8.03%
Cc1ccc(C(=O)N2CCN(S(=O)(=O)c3ccc(C)cc3)CC2)cc1 4.57%
CC(=O)Nc1ccc(S(=O)(=O)N2CCN(C(=O)c3ccccc3)CC2)cc1 10.7%
O=C(c1ccccc1)N1CCN(S(=O)(=O)c2cccnc2)CC1 5.36%
O=S(=O)(c1ccccc1)N1CCN(Cc2ccccc2)CC1 1.29%
O=C(c1ccccc1)N1CCN(S(=O)(=O)c2ccc(Cl)cc2)CC1 3.42%
Cc1ccc(S(=O)(=O)N2CCCN(C(=O)c3ccoc3)CC2)cc1 1%
COc1ccc(C(=O)N2CCN(S(=O)(=O)c3ccccc3)CC2)cc1 20.3%
O=C(c1ccoc1)N1CCN(S(=O)(=O)c2cccnc2)CC1 5.59%
O=C(c1cccs1)N1CCN(S(=O)(=O)c2ccccc2)CC1 0.185%
CC(=O)Nc1ccc(S(=O)(=O)N2CCN(C(=O)c3ccc(C)cc3)CC2)cc1 5.54%
[O-][n+]1c2c(nn1-c1ccccc1Cl)-c1nonc1CC2 4.6%
Cc1ccc(C(=O)N2CCCN(S(=O)(=O)c3ccc(C)cc3)CC2)cc1 9.58%
COc1ccc(S(=O)(=O)N2CCN(C(=O)c3ccccc3)CC2)cc1 1.2%
Cc1ccc(S(=O)(=O)N2CCN(C(=O)c3ccco3)CC2)cc1 3.21%
Cc1ccc(C(=O)N2CCN(S(=O)(=O)c3ccccc3)CC2)o1 0.801%
O=C(C1COc2ccccc2O1)N1CCN(S(=O)(=O)c2ccccc2F)CC1 (stereo not given) -2.1%
O=C(c1ccccc1)N1CCCC(NS(=O)(=O)c2ccccc2)C1 (stereo not given) 7.3%
O=C(C1COc2ccccc2O1)N1CCN(S(=O)(=O)c2ccccc2)CC1 (stereo not given) -3.24%
Cc1ccc(C(=O)N2CCN(S(=O)(=O)c3ccc4c(c3)OCCO4)CC2)cc1 -11%
Cc1ccc(S(=O)(=O)N2CCN(C(=O)C3COc4ccccc4O3)CC2)cc1 (stereo not given) 5.54%
O=C(c1ccc2c(c1)OCCO2)N1CCN(S(=O)(=O)c2ccccc2)CC1 6.42%
Cc1cccc(C(=O)N2CCCN(S(=O)(=O)c3ccc4c(c3)OCCO4)CC2)c1 25%
CC(=O)N1CCCc2cc(S(=O)(=O)N3CCN(C(=O)C4COc5ccccc5O4)CC3)ccc21 (stereo not given) 12%
O=C(c1ccc(F)cc1)N1CCCN(S(=O)(=O)c2ccc(F)cc2)CC1 5%
Cc1ccc(C(=O)N2CCN(S(=O)(=O)c3ccccc3)CC2)cc1 4.95%
O=C(c1ccccn1)N1CCN(S(=O)(=O)c2ccccc2)CC1 5.53%
[O-][n+]1c2c(nn1-c1ccccc1)-c1nonc1CC2 4.39%
